Measured values taken from PubChem BioAssay (NCI).
This is part of a sample that, as a whole, favours compounds with a hit. Of some 83,000 tested, about 20% had one in any assay.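 Negative percent growth values reflect cell death: -40 means 40% of the cells present at the start died, and -100 means all died.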 A number with no mark means an inactive call. The source made the active and inactive calls. Rule for the calls: active = growth percent below 10; inactive = the rest.

Tests used:
Experiment in all cases: NCI-60 one-dose screen, 48 h (100 = growth as untreated, 0 = no growth, -100 = all killed)
Conditions in all cases: 10 µM unless noted
[1] = system: NCI-H23 lung
[2] = system: NCI-H226 lung
[3] = system: NCI-H322M lung
[4] = system: NCI-H460 lung
[5] = system: HOP-92 NSCLC
[6] = system: NCI-H522 lung
[7] = system: A549/ATCC NSCLC
[8] = system: 786-0 renal
[9] = system: COLO 205 colon
[10] = system: HOP-62 NSCLC

Row | SMILES | growth [1] | growth [2] | growth [3] | growth [4] | growth [5] | growth [6] | growth [7] | growth [8] | growth [9] | growth [10] [%]
1 | Cc1ccc(C(=O)c2ccc(CC(=O)NN3C(=O)c4ccccc4C3=O)n2C)cc1 | 100% | 97.8% | 102% | 104% | 97.8% | 88.1% | 101% | 103% | 105% | –
2 | COc1ccc(-c2nc3c(N)c(CO)cnc3s2)cc1 | 86.7% | 41.6% | 76% | 97.6% | 77% | – | 91.7% | 95% | 104% | 100
3 | C/C=C(/C)n1cnc2c(Nc3ccccn3)nc(Cl)nc21 | 102% | 102% | 99.3% | 103% | 99.9% | 87.1% | 104% | 101% | 114% | –
4 | Nc1ncnc2c1N=C(c1ccc3c(c1)OCO3)CC(c1cccc(Nc3ccnc4cc(C(F)(F)F)ccc34)c1)N2 (centres undefined) | 84.2% | 78.1% | 94.3% | 90.7% | 53.8% | 73.6% | 68.6% | 82.5% | 115% | –
5 | COc1ccc2c(c1)c(/C(O)=C1\COC(=O)C1=O)cn2Cc1ccc(F)cc1 | 110% | 90.4% | 101% | 103% | 72.1% | 73.9% | 101% | 96.1% | 108% | –
6 | CCNC(=O)Oc1ccc(/C(=C(/C)Cc2ccc(OC)cc2)c2ccc(OCCN3CCCCC3)cc2)cc1 | 87.7% | 86.5% | 89.2% | 35.7% | 44.4% | 72.8% | 62% | 72.6% | 20.9% | –
7 | CC1C=CC(OC(=O)C(C)(O)CCC(O)(C(=O)OC2CC(O)C(C(C)C)CC2(C)O)C(C)C)(C(C)C)CC1 (centres undefined) | -70.5% [4.63 µM] (active) | -48.6% [4.63 µM] (active) | -89.9% [4.63 µM] (active) | -69.3% [4.63 µM] (active) | -67.1% [4.63 µM] (active) | -76.7% [4.63 µM] (active) | -78.2% [4.63 µM] (active) | -88.5% [4.63 µM] (active) | -68.3% [4.63 µM] (active) | –
8 | Fc1ccc(Cn2cc(CSc3nc4ccccc4o3)nn2)cc1 | 106% | 92.8% | 91.9% | 110% | 113% | 83.4% | 103% | 91.1% | 114% | –
9 | CC1=C2[C@@H](CC1)[C@]1(C)O[C@@](C3CCCCC3)(C[C@H]1OC(=O)CO)[C@H]2OC(=O)/C=C/c1ccccc1 | 93.6% | 76.5% | 94.6% | 75.8% | 44.3% | 68% | 63.1% | 55.9% | 93.8% | –
10 | COc1cc(OC)c(C(=O)C(CN(C)C)CN(C)C)cc1OC | 96.5% | 108% | 108% | 109% | 40% | -73.7% (active) | 109% | 7.98% (active) | -85.4% (active) | –
11 | C[C@@H]1O[C@@H](O[C@@H]2C[C@H](c3ccc4c(c3O)C(=O)C3=C(C4=O)[C@@]4(O)C(=O)C[C@](C)(O)C[C@@]4(O)C=C3)O[C@H](C)[C@H]2O)CC[C@@H]1O[C@H]1C[C@@H](O)[C@H](O)[C@@H](C)O1 | 100% | 116% | 106% | 105% | 149% | 41.5% | 95.3% | 103% | -19.1% (active) | –
12 | Nc1c(C(=O)Nc2cccc(Cl)c2)sc2nc3c(cc12)CCCC3 | 103% | 83.6% | 108% | 100% | 82.7% | 80.3% | 81.7% | 89% | 92.2% | –
13 | O=C(N=Nc1c(O)[nH]c2ccccc12)Nc1ccc(F)cc1 | 96.8% | 91.7% | 93.8% | 108% | 94% | 78.5% | 87.5% | 97.3% | 103% | –
14 | O=C(/C=C/C12c3ccccc3C(c3ccccc31)C1C(=O)NC(=O)C12)c1ccc(Br)cc1 (centres undefined) | 50% | 94.4% | 55.8% | 34.6% | 74.5% | 47.1% | 50.2% | 69.2% | 58.8% | –
15 | CCN(CC)c1ccc(/C=N/NC(=O)Cc2ccc(Nc3ccnc(C(F)(F)F)c3)cc2)c(O)c1 | 19.1% | 19.4% | 25.9% | 8.96% (active) | 54.1% | 33.9% | 23.4% | 1.44% (active) | 64.9% | –
16 | C/C(=N\O)c1ccc(NC(=O)CSc2nnc(-c3cc(-c4ccc(S(C)(=O)=O)cc4)nc4ccccc34)n2-c2ccccc2)cc1 | 99.2% | 90.3% | 91.7% | 90.4% | 80.7% | 82.2% | 81.3% | 93.9% | 102% | –
17 | CCN1C(=O)N(CC)C2C1NN=c1s/c(=C\c3ccc(C(F)(F)F)cc3)c(=O)n12 (centres undefined) | 26.7% | 60.8% | 45.2% | 2.84% (active) | 34.8% | -10.5% (active) | 5.31% (active) | 24.9% | -6.59% (active) | –
18 | CCOC(=O)c1c(C)nc2ccccc2c1/C=C/c1ccccc1 | 51% | 74.3% | 95.5% | 86.9% | 79.7% | 54.7% | 57.1% | 88.6% | 84.1% | –
19 | Cc1ccc(NC(=O)Cn2c(Br)nc3c2c(=O)n(C)c(=O)n3C)cc1 | 22.7% | -13.2% (active) | 30.6% | 14.6% | -2.3% (active) | 62.6% | 27.1% | -67.1% (active) | 19.5% | –
20 | C=CCN1C(=O)c2cccc3c(N4CCOCC4)ccc(c23)C1=O | 8.01% (active) | -2.43% (active) | -56.6% (active) | 8.52% (active) | 21.1% | -1.11% (active) | 3.05% (active) | 26.2% | -21.8% (active) | –
21 | CCCCCCCC/C=C\CCCCCCCCOc1ccc(CC(=O)NCC[N+]2(C)CCOCC2)cc1 | 78.9% | 71.1% | 88.1% | 54.9% | 66.5% | 69.5% | 88.7% | 67.7% | -14.8% (active) | –
22 | COc1ccc(/C=C(/C(=O)n2cnnn2)c2cc(OC)c(OC)c(OC)c2)cc1 | 41.8% | 40.7% | 50.8% | 12.7% | 69.3% | – | 29% | 35.5% | -3.15% (active) | 25.6
23 | CC(=O)Oc1ccc(OC(C)=O)c2ccccc12 | – | 74.9% | 106% | 107% | -88.6% (active) | 61.6% | 98.7% | 107% | 112% | 90.2
24 | O=C(NC1CC(F)C1)c1cc2cccnc2n1-c1ccc(Cl)c(Cl)c1 (centres undefined) | – | 103% | 97.3% | 101% | 83% | 88.5% | 96.5% | 95.2% | 109% | 98.9
25 | O=C(O)COc1ccc(Cl)c(Cl)c1 | – | 94.1% | 120% | 109% | 90.2% | 102% | 107% | 104% | 115% | 100
26 | COc1ccc(Cn2cc(C(=O)N=Nc3c(O)[nH]c4c(C)cccc34)nn2)cc1 | – | 75.1% | 89.6% | 73.1% | 51.3% | 77.5% | 85.3% | 43.5% | 108% | 106
